In PubChem BioAssay (NCI):
Compounds without any hit were thinned out: in the full panel of roughly 79,000, 15% have a hit. The source made the active and inactive calls. Rule as the data show it: active = growth inhibition above about 70%; inactive = the rest.

What was measured:
[1] = NCI Yeast Anticancer Drug Screen. Data for the rad50 strain (AID 155);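 also: 0% = growth of vehicle-only cultures of the same strain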; conditions: S. cerevisiae rad50 strain growth inhibition; at 50.0 µM; hits give high values
How it was run: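 Relative growth inhibition (compound vs vehicle) was measured in yeast with a defined repair-gene alteration.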

[2] = NCI Yeast Anticancer Drug Screen. Data for the mec2-1 strain (AID 157); conditions: S. cerevisiae mec2-1 strain, at 50.0 µM, hits give high values
How it was run: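 Compounds were applied to mec2-1 yeast cells. Their growth was then compared with that of vehicle-treated cultures to give growth inhibition.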

[3] = NCI Yeast Anticancer Drug Screen. Data for the sgs1 mgt1 strain (AID 161);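 also: 0% = growth of cultures given vehicle only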; conditions: S. cerevisiae sgs1 mgt1 strain, at 50.0 µM, hits give high values
How it was run: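 Percent growth inhibition was derived by comparing compound-exposed mutant yeast with vehicle-exposed cultures. The strain carries alterations in DNA damage repair.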

[4] = NCI Yeast Anticancer Drug Screen. Data for the cln2 rad14 strain (AID 165);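 also: 0% = growth equal to vehicle treated cultures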; conditions: S. cerevisiae cln2 rad14 strain, at 50.0 µM, hits give high values
How it was run: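 Strain: cln2 rad14 yeast, altered in cell cycle control and DNA damage repair. Read-out: growth inhibition vs vehicle.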

[5] = NCI Yeast Anticancer Drug Screen. Data for the bub3 strain (AID 167); conditions: S. cerevisiae bub3 mutant strain, at 50.0 µM, hits give high values
How it was run: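 Screening used yeast with an engineered genetic alteration affecting cell cycle control. Compound-exposed cultures were compared with vehicle cultures, and reduced growth was taken as inhibition.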

[6] = NCI Yeast Anticancer Drug Screen. Data for the mlh1 rad18 strain (AID 175); conditions: S. cerevisiae mlh1 rad18 strain growth inhibition; at 50.0 µM; hits give high values
How it was run: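 A repair-deficient yeast strain is exposed to test compound, and growth is scored relative to vehicle-treated controls.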

Measured: growth inhibition

Ic1cccs1
inactive: [1] 34.9% | [2] -3.05% | [3] 6.65% | [4] -6.75% | [5] -4.3% | [6] 11.8%

CC(CCC#N)(CCC#N)C(=O)c1ccccc1
inactive: [1] 28.6% | [2] 25.7% | [3] 25.1% | [4] -38.3% | [5] -4.75% | [6] 7.65%

COC1(OC)C2(Cl)C(Cl)=C(Cl)C1(Cl)C1COCC12 (stereo not given)
inactive: [1] -48% | [2] 17.5% | [3] -40.2% | [4] 12.8% | [5] 22.2% | [6] -8.6%

CC(=O)NC(CCC(=O)c1ccccc1)C(=O)O (stereo not given)
inactive: [1] 18.1% | [2] -4.95% | [3] 17.3% | [4] 5.05% | [5] 0% | [6] 16%

Cc1ccc2nc(-c3ccc(N=Cc4ccccc4O)cc3)sc2c1
inactive: [1] 17.7% | [2] 12.9% | [3] 6.5% | [4] -6% | [5] 27.9% | [6] 12.3%

CCN(Cc1ccc(Cl)c(Cl)c1)c1ccc2nc(N)nc(N)c2c1C
inactive: [1] 40% | [3] 50.9% | [4] 40.3% | [5] 6.15% | [6] 29.9%
active: [2] 84.6%

CCOC(=O)C(COS(C)(=O)=O)(COS(C)(=O)=O)C(=O)OCC
inactive: [1] -24.4% | [2] -22.9% | [3] -21.4% | [4] -2.05% | [5] -2.35% | [6] -6.1%

C=CCC(O)C=C (stereo not given)
inactive: [1] 10.3% | [2] -14.9% | [3] 5.4% | [4] -0.8% | [5] -5.35% | [6] 12.4%

CC(C)(C)NCCC(O)c1cc(C(F)(F)F)nc2c(C(F)(F)F)cccc12 (stereo not given)
inactive: [1] -4.3% | [2] -36.1% | [3] -22.4% | [4] 21.1% | [5] -11.9% | [6] 0.15%

Cn1c(=O)c2nc3c(=O)n(C)c(=O)n(C)c3nc2n(C)c1=O
inactive: [1] -8% | [2] -11.2% | [3] -17.2% | [4] -6.9% | [5] -13.7% | [6] -2.25%

C=COC(=O)C(C)(C)C
inactive: [1] 8.3% | [2] -13.8% | [3] 14.9% | [4] 21.4% | [5] -0.45% | [6] 31.5%

OCC(O)COc1ccc(Cl)cc1Cl (stereo not given)
inactive: [1] 22.2% | [2] 6.25% | [3] 25.8% | [4] 8.85% | [5] 10.1% | [6] 16.8%

O=C1C=C(c2ccccc2)C(O)(c2ccccc2)C1 (stereo not given)
inactive: [1] 15.1% | [2] 6.85% | [3] 6.75% | [4] 5.1% | [5] 11.4% | [6] 6.15%

CC1CC(C)S(=O)(=O)C1 (stereo not given)
inactive: [1] -35% | [2] -30.9% | [3] -39% | [4] -14.9% | [5] -39.8% | [6] -2%

Cc1ccc([N+](=O)[O-])c(C)n1
inactive: [1] 19.1% | [2] -23.1% | [3] 6.2% | [4] 27.1% | [5] -4.4% | [6] 23.4%

NC(CCl)=NCC12CC3CC(CC(C3)C1)C2
inactive: [1] 52% | [2] 25.9% | [3] 48.8% | [4] 14.8% | [5] 54% | [6] 56.9%

Cn1/c(=N\N=C\c2ccccc2OCCO)sc2ccccc21
inactive: [1] -2.7% | [2] 17.9% | [3] 18.8% | [4] 9.7% | [5] 26.4% | [6] 4.3%

COC1OC(C(COC(C)=O)OC(C)=O)C(OC(C)=O)C(OC(C)=O)C1OC(C)=O (stereo not given)
inactive: [1] 13.8% | [2] 1.75% | [3] 4.35% | [4] -46.5% | [5] 52.2% | [6] -14.8%

CCOC(=O)CNC(=O)Sc1ccc(C(C)(C)C)cc1
active: [1] 88.2% | [2] 88.2% | [3] 84.2% | [4] 70.2% | [5] 76.7%
inactive: [6] 61.8%

OCCNc1ccccc1
inactive: [1] 31.9% | [2] 11.4% | [3] 2.75% | [4] 11.1% | [5] 6.3% | [6] 9.7%

CCN1CCCC(N2c3ccccc3Sc3ccccc32)C1 (stereo not given)
inactive: [1] -9.15% | [2] -15.2% | [3] 8% | [4] -58.8% | [5] 8.5% | [6] -4%

CCC(C)C1CCC(O)CC1 (stereo not given)
inactive: [1] 30.8% | [2] 9.55% | [3] 9.15% | [4] 21.5% | [5] 24.2% | [6] 18.9%

CCOC(=O)C1(N)CCCCC1
inactive: [1] 10.3% | [2] 0.45% | [3] 11.1% | [4] -9.85% | [5] 13% | [6] 11.8%

CCCCCC(=O)OCCC1CCCCC1
inactive: [1] 25.6% | [2] 9.3% | [3] 18.7% | [4] -6.7% | [5] 11.6% | [6] 31.2%

O=Cc1ccc(F)cc1
inactive: [1] -7.9% | [2] -23.6% | [3] -4.1% | [4] -13.1% | [5] -10.6% | [6] -17.4%

Clc1cccc(Cl)c1C1CSc2ccccc2N=C1c1ccccc1 (stereo not given)
inactive: [1] -2.55% | [2] 8.9% | [3] 16.3% | [4] 11% | [5] -0.9% | [6] 3.65%

C=C1SC(=Nc2c(C)cccc2C)N(c2nc(Cl)nc(Cl)n2)C12CCCCC2
inactive: [1] 21% | [2] -8.75% | [3] 11.2% | [4] 19.1% | [5] 10.9% | [6] 14.1%

O=S(=O)(O)c1ccc(O)c(C2CCCCC2)c1
inactive: [1] -7.1% | [2] -8.4% | [3] -21.1% | [4] -23.2% | [5] -12.2% | [6] 31.4%

CC(=O)N(CCCCCCN(C(C)=O)C(C)=O)C(C)=O
inactive: [1] -14.8% | [2] -9.25% | [3] -0.5% | [4] -0.55% | [5] -9.85% | [6] -6.15%

Cc1[nH]n(-c2ccccc2)c(=O)c1C=NC(=S)C(N)=S
inactive: [1] -24.4% | [2] -22.9% | [3] -20.4% | [4] -19.1% | [5] -54.4% | [6] -20.5%

O=C(NCCc1ccccc1)/C(=C\c1ccc(Cl)cc1Cl)NC(=O)c1ccccc1
inactive: [1] 1.65% | [2] -6.15% | [3] 1.85% | [4] -5.95% | [5] 4.35% | [6] 13.9%

S=c1nc2[nH]c3ccccc3c2n[nH]1
inactive: [1] 8.45% | [2] -17.9% | [3] -5.65% | [4] -7.3% | [5] -8.95% | [6] 6.45%

Cc1ccc(C)c2c1CCC2=O
inactive: [1] 3.9% | [2] 3.85% | [3] 13.8% | [4] -19.2% | [5] 3.85% | [6] 13.3%

CC(=O)OC(C)c1cccc(C#N)c1 (stereo not given)
inactive: [1] 7.15% | [2] -25.4% | [3] 6.2% | [4] -8.9% | [5] -2.95% | [6] 22%

CCOc1ccc(C(=O)O)cc1
inactive: [1] 34.8% | [2] -12.8% | [3] -1.65% | [4] 4.85% | [5] 8.2% | [6] 31.1%

C=C(c1ccc(N(C)C)cc1)c1ccc(N(C)C)cc1
inactive: [1] -0.95% | [2] -2.55% | [3] -3.05% | [4] -40.4% | [5] 9.5% | [6] -5.3%

CCC(=O)Oc1ccc2ccccc2c1
inactive: [1] 49.4% | [2] 32.8% | [3] 28.5% | [4] 14.8% | [5] 17.4% | [6] 29.8%

N#C/C(=C\c1ccc(C#N)cc1)C(=O)c1ccccc1
inactive: [1] 10.5% | [2] 0.95% | [3] 16.4% | [4] 19% | [5] 9.95% | [6] 18.9%

COc1nc(Nc2cccc(C(F)(F)F)c2)nc(OC)n1
inactive: [1] 8.5% | [2] -8% | [3] 15.4% | [4] 7.9% | [5] 23.2% | [6] 6.25%

C[C@H](CCC[C@H](C)OS(=O)(=O)c1ccccc1)OS(=O)(=O)c1ccccc1
inactive: [1] 9.3% | [2] -3.9% | [3] 5.85% | [4] 4.55% | [5] -8.15% | [6] -16.6%
